Screening data deposited in PubChem BioAssay by National Center for Advancing Translational Sciences (NCATS).
The list is not random: actives were taken first. Their share in the collection is about 9.5%.
Tau fluor cs: counter-screen for tau fibril formation inhibitors | Potency, µM (titrated, usually from 57.7 µM) | AID 1463 | 0.93% of 280,000 active | tau K18 P301L Alexa594 fluorescence, heparin fibrillization; also: nearly all actives have a fitted effect of over 55% in size
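Human K18 P301L tau (15 uM unlabeled plus 0.24 uM Alexa 594-labeled, final) in 100 mM sodium acetate pH 7 was mixed with compound and 20 uM heparin and incubated 6 hr at 37 C.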
Tau fibril ThT: inhibitors of human tau fibril formation, thioflavin T binding | P10636 | recombinant tau K18 P301L (four-repeat tau fragment), heparin-induced fibrillization, ThT fluorescence | Potency, µM (doses to about 57.4 µM), actives largely listed as inhibitors | 2.1% of 270,000 active | AID 1460; also: nearly all actives have a fitted effect of over 55% in size
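In this qHTS, human K18 P301L tau is incubated with compound and heparin for 6 hr at 37 C, and Thioflavin T fluorescence then reports fibril load.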
NPSR antag: antagonists of human neuropeptide S receptor cAMP signaling; Potency, µM (series often up to 38.3 µM), actives largely listed as inhibitors; CHO-NPSR cells, cAMP TR-FRET, antagonist mode; 1% of 220,000 active; also: nearly all actives have a fitted effect of over 50% in size
Tau fibril FP: tau fibrillization inhibition (FP). 0.39% of 280,000 active. Potency, µM (doses to about 57.7 µM), most hits filed as inhibitors. AID 1468. K18 P301L tau heparin fibrillization, Alexa594 FP, 6 h. P10636; also: nearly all actives have a fitted effect of over 55% in size
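K18 P301L tau (15 uM unlabeled/0.24 uM Alexa 594-labeled, final) + compound + heparin 20 uM final; 100 mM NaOAc pH 7; 6 hr 37 C; ThT 30 uM final added, 1 hr RT; FP ex 555/em 632 nm.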
ALDH1A1 block: ALDH1A1 (human) enzyme inhibition | 7.3% of 220,000 active | P00352 | Purified ALDH1A1, NADH fluorescence, propionaldehyde substrate | Potency, µM (doses to about 75.3 µM), most hits filed as inhibitors | AID 1030; active = well fitted inhibition curve with a large enough effect, not every such curve was filed as active; inconclusive = small, poorly fitted or top-dose-only effect, or another doubt; inactive = no such curve, though single readings can be large or run the other way
Target sequence (P00352 whole entry, looked up): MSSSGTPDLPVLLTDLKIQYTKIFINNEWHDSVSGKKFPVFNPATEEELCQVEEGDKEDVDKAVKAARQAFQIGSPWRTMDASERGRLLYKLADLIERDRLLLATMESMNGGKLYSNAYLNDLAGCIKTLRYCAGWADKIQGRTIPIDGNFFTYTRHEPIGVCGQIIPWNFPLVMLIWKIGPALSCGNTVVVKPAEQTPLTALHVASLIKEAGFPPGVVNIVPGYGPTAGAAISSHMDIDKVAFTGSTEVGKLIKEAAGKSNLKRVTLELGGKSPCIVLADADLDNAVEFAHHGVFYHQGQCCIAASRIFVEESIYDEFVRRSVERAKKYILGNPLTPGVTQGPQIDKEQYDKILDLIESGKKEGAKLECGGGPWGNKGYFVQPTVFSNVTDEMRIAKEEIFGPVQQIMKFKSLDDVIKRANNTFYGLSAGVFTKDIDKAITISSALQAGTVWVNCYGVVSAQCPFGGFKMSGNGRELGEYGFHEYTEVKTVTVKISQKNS
HPGD block: blocks human HPGD enzyme activity | P15428 | purified HPGD, NADH fluorescence kinetic, PGE2 substrate | Potency, µM, usual class: inhibitors | 4.3% of 150,000 active | AID 894; active = well fitted inhibition curve with a large enough effect, not every such curve was filed as active; inconclusive = small, poorly fitted or top-dose-only effect, or another doubt; inactive = no such curve, though single readings can be large or run the other way
Target sequence (P15428 whole entry, looked up): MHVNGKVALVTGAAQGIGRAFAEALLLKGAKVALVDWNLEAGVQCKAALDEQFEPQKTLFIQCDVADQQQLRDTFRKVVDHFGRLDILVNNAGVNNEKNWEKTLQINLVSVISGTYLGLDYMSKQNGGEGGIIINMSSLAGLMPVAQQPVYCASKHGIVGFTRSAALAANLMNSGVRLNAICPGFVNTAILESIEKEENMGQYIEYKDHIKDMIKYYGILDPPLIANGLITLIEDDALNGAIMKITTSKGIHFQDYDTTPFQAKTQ
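20 nM HPGD preincubated 15 min at room temperature with compound in 50 mM Tris-HCl pH 8, 0.01% Tween 20. Started with 1 mM NAD+ and 30 uM prostaglandin E2; NADH fluorescence (360/450 nm) read 5 times over 30-s intervals, last minus first.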
Large screens that a line does not name were inactive; [ ] = remark or other dose. Unless noted, calls follow the shape of the dose curve; as a rule, active = well fitted curve in the direction sought with a large enough effect; inconclusive = small, poorly fitted or top-dose-only effect, or another doubt; inactive = no such curve, though single readings can be large; an effect the other way counts as inactive or inconclusive.

CCN(CC)c1nc(N)c2c(N)n(-c3ccccc3C)c(=S)c(C#N)c2c1C#N	ALDH1A1 block inconclusive, HPGD block 20µM
O=S(=O)(NC1CCCCC1Nc1ccc(Cl)cc1)c1ccccc1 (stereo unspecified)	ALDH1A1 block 14µM
COC(=O)c1ccc(CSC(=N)N)o1	Tau fibril ThT inconclusive (no result: HPGD block)
CCOC(=O)C1=C(N)OC2=C(C(=O)CC(C)(C)C2)C1c1ccoc1 (stereo unspecified)	Tau fibril ThT inconclusive, ALDH1A1 block 25.1µM
Cc1ccc(-c2cc(N)n(-c3ccccc3)n2)cc1	Tau fibril ThT inconclusive, ALDH1A1 block inconclusive
Cc1ccccc1NCc1ccc(O)c2ncccc12	ALDH1A1 block 4µM
CC(=O)c1ccc(NC(=O)CCNS(=O)(=O)c2cccc3nonc23)cc1	ALDH1A1 block inconclusive
Cn1c(-[n+]2c(-c3ccccc3)cc(-c3ccccc3)cc2-c2ccccc2)nc2c([N+](=O)[O-])cccc21	Tau fibril ThT inconclusive, NPSR antag 7.9µM
Cc1cc(NC(=O)Nc2ccc3c(ccn3C)c2)sn1	Tau fluor cs 13µM[quencher], Tau fibril ThT inconclusive, NPSR antag inconclusive, Tau fibril FP inconclusive
Cc1nc(NC(=O)c2ccco2)sc1-c1csc(Nc2ccc(Cl)cc2Cl)n1	Tau fluor cs inconclusive, Tau fibril ThT inconclusive, HPGD block inconclusive
COC(=O)Nc1nn(-c2ccc(OC)cc2)c(=O)c(C#N)c1C	ALDH1A1 block 25µM (no result: HPGD block)
Cc1ccsc1C=Nc1ccc(O)cc1	Tau fluor cs inconclusive, Tau fibril ThT 3.55µM, Tau fibril FP 11.2µM, ALDH1A1 block inconclusive
C=CCn1c(-c2cccc(S(=O)(=O)N(CC)CC)c2)n[nH]c1=S	ALDH1A1 block 2.2µM (no result: HPGD block)
Cc1cc(C)n2nc(SCc3ncc(-c4ccccc4)o3)nc2n1	ALDH1A1 block inconclusive, HPGD block inconclusive
CC(=O)c1c(C)nn(CC(O)COc2ccc3ccccc3c2)c1C (stereo unspecified)	none (no result: HPGD block)
Cc1onc(-c2ccccc2)c1C(=O)Nc1ccc(-c2nnc3n2CCCCC3)cc1	HPGD block 7.08µM
c1ccc(OCc2nn3c(Cn4cnc5ccccc54)nnc3s2)cc1	ALDH1A1 block 18.9µM, HPGD block 11.2µM
C=CCn1c(SCC(=O)Nc2sc(C)c(C)c2C(=O)OCC)nnc1-c1sc(N)nc1C	Tau fibril ThT inconclusive, ALDH1A1 block 14µM
Cc1cncn1CCc1nc2c3ccccc3nc(SCC(=O)Nc3ccccc3F)n2n1	none (no result: NPSR antag, ALDH1A1 block, HPGD block)
C/C(CC(=O)NC1CCCCC1)=N\NC(=O)Cc1ccc(-c2ccccc2)cc1	ALDH1A1 block inconclusive (no result: HPGD block)
CC(C)C1Nc2c(O)cc(Cl)c([N+](=O)[O-])c2C2C=CCC21 (stereo unspecified)	Tau fluor cs inconclusive, Tau fibril ThT 11µM (no result: HPGD block)
O=[N+]([O-])c1cccnc1N1CCC(c2cc(-c3cccc(C(F)(F)F)c3)n[nH]2)CC1	Tau fluor cs inconclusive, Tau fibril ThT 14.1µM, NPSR antag inconclusive
O=C(CCl)Nc1ccc(N=Nc2ccccc2)cc1	Tau fluor cs inconclusive, Tau fibril ThT 5µM, ALDH1A1 block 0.4µM
COC(CNC(=O)c1cc(C(=O)c2c(-c3c(Cl)cccc3Cl)noc2C)c[nH]1)OC	ALDH1A1 block 10µM
Cc1ccc(N/C=C/C(=O)c2cccs2)cc1	Tau fibril ThT inconclusive, ALDH1A1 block inconclusive (no result: HPGD block)
CCOC(=O)c1cc(S(=O)(=O)NCc2ccc(OC)cc2)[nH]n1	none (no result: NPSR antag, ALDH1A1 block, HPGD block)
C/C(=C\C(=S)Nc1ccccc1)Nc1ccc2ccccc2c1	Tau fluor cs inconclusive, Tau fibril ThT 13µM, Tau fibril FP inconclusive, ALDH1A1 block inconclusive, HPGD block inconclusive
O=C(CSc1nnc(-c2ccco2)n1-c1ccccc1)N1CCN(C(=O)c2ccco2)CC1	ALDH1A1 block inconclusive
CCOC(=O)c1c(NC(=O)CSc2nc(-c3ccc(OC)cc3)cc(C(F)(F)F)n2)sc(C)c1C	Tau fibril ThT inconclusive, Tau fibril FP inconclusive (no result: NPSR antag, ALDH1A1 block, HPGD block)
COc1ccc(NC(=O)CSc2nc(-c3ccc(F)cc3)[nH]c2-c2ccc(C)cc2)cc1OC	Tau fluor cs 3.5µM[quencher], Tau fibril ThT inconclusive (no result: NPSR antag, ALDH1A1 block, HPGD block)
NC(=O)c1c(NC(=O)CCCn2cnc([N+](=O)[O-])n2)sc2c1CCCC2	Tau fibril ThT inconclusive, Tau fibril FP inconclusive, ALDH1A1 block 1.6µM (no result: HPGD block)
Cc1cccc(-n2c(CNC(=O)Cc3ccccc3)n[nH]c2=S)c1	none (no result: HPGD block)
COCCCNC(=O)Cn1c(=O)n(CCCCCC(=O)NCc2ccc3c(c2)OCO3)c(=O)c2sccc21	none (no result: HPGD block)
COc1cc(NC(=S)NC(=O)c2ccco2)ccc1NC(=O)C(C)C	none (no result: HPGD block)
CN(C)CCCN(C(=O)c1ccc2c(c1)CCCC2)c1nc2ccc(Cl)cc2s1	Tau fibril ThT inconclusive, NPSR antag inconclusive, ALDH1A1 block 14µM
CCN1C(=O)c2cccc3c(S(=O)(=O)Nc4ccc(OC)cc4OC)ccc1c23	ALDH1A1 block 11µM
O=c1c(O)c(-c2ccc(O)cc2)oc2cc(O)ccc12	Tau fluor cs inconclusive, Tau fibril ThT inconclusive, ALDH1A1 block inconclusive, HPGD block inconclusive (no result: NPSR antag)
Cc1ccc(S(=O)(=O)c2cnc(-c3ccccc3)nc2N2CCN(C)CC2)cc1	ALDH1A1 block 2.24µM (no result: HPGD block)
CCN(C(=O)CN1CCN(c2ccc(O)cc2)CC1)c1c(N)n(Cc2ccccc2)c(=O)[nH]c1=O	Tau fibril ThT 28µM, Tau fibril FP inconclusive, ALDH1A1 block inconclusive
Cc1ccc(CCNC(=O)c2ccc3[nH]c(C)c(C)c3c2)cc1	Tau fluor cs inconclusive, Tau fibril ThT inconclusive (no result: NPSR antag, ALDH1A1 block, HPGD block)
Cc1cc(C)nc(NC(=O)c2ccc(C)c([N+](=O)[O-])c2)n1	none
COc1ccc(NC(=O)/C(C#N)=C\c2ccc(OCc3ccc(C(=O)O)cc3)c(OC)c2)cc1	Tau fibril ThT 4µM, ALDH1A1 block inconclusive (no result: HPGD block)
COc1cccc(NC(=O)Nc2ccc3c(c2)N(C)C(=O)CS3)c1	Tau fluor cs 14µM[quencher], Tau fibril ThT inconclusive
CCN(CC)S(=O)(=O)c1cccc(NC(=O)/C=C/c2cccc([N+](=O)[O-])c2)c1	Tau fluor cs 12.6µM[quencher], Tau fibril ThT inconclusive, ALDH1A1 block 7.94µM
CCN(CC)CCCn1c(-c2ccccc2)nc2c(N3CCOCC3)nc(C)nc21	Tau fibril FP inconclusive, ALDH1A1 block inconclusive, HPGD block inconclusive (no result: NPSR antag)
COc1ccc(CCNC(=O)c2cc(=O)c3cc(C)c(C)cc3o2)cc1OC	none (no result: NPSR antag, ALDH1A1 block, HPGD block)
COc1ccc2cnoc(=O)c2c1OC	ALDH1A1 block inconclusive, HPGD block inconclusive (no result: NPSR antag)
NC(=O)[C@@H]1CCCN1Cc1ccc2c(c1)OCO2	none (no result: Tau fluor cs, Tau fibril ThT, NPSR antag, Tau fibril FP)
N/C(Cc1cccs1)=N\OC(=O)COc1ccccc1	none
CCC(Oc1ccccc1)C(=O)Nc1ccc(O)c(-c2nc3cc(C)ccc3o2)c1 (stereo unspecified)	none (no result: NPSR antag, ALDH1A1 block, HPGD block)
CCn1c(-c2cc(-c3ccccc3)sc2N)n[nH]c1=S	Tau fluor cs 14µM[quencher], Tau fibril ThT inconclusive (no result: ALDH1A1 block, HPGD block)
Cc1oc(-c2ccccc2)nc1CS(=O)CC(=O)N1CCc2ccccc2C1 (stereo unspecified)	Tau fibril ThT inconclusive, ALDH1A1 block 25µM, HPGD block inconclusive
CCOc1ccccc1NC(=O)C(Cc1ccccc1)NS(=O)(=O)c1ccc2c(c1)oc(=O)n2C (stereo unspecified)	none (no result: NPSR antag, ALDH1A1 block, HPGD block)
CCN(CC)S(=O)(=O)c1ccc(C(=O)Nc2ccc3c(c2)OCCO3)cc1	ALDH1A1 block 13µM
